The values that follow come from the supplement of paper PMC10849652.

About 8,800 targets were measured; listed, in parts, are those with a hit and a random draw of the rest. About 0.5% of all pairs of compound and target were hits. Values without a mark were called inactive.

UniProt Q9NP59, sequence (Q9NP59 whole entry, looked up): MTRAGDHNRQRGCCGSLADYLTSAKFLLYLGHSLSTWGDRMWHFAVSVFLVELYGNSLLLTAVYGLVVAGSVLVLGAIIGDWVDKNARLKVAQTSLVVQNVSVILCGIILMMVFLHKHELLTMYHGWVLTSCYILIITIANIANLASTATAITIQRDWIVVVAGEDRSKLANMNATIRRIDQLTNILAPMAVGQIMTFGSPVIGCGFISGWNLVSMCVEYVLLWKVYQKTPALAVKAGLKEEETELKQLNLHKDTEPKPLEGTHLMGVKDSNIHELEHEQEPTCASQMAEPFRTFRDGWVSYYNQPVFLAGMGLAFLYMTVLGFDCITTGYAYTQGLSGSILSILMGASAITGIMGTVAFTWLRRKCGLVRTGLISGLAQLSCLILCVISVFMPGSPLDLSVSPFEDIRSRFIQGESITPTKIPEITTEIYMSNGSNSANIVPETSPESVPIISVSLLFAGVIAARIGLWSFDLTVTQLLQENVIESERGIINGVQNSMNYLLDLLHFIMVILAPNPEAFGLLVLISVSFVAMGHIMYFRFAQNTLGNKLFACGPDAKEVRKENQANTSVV
UniProt O75182, sequence (O75182 whole entry, looked up): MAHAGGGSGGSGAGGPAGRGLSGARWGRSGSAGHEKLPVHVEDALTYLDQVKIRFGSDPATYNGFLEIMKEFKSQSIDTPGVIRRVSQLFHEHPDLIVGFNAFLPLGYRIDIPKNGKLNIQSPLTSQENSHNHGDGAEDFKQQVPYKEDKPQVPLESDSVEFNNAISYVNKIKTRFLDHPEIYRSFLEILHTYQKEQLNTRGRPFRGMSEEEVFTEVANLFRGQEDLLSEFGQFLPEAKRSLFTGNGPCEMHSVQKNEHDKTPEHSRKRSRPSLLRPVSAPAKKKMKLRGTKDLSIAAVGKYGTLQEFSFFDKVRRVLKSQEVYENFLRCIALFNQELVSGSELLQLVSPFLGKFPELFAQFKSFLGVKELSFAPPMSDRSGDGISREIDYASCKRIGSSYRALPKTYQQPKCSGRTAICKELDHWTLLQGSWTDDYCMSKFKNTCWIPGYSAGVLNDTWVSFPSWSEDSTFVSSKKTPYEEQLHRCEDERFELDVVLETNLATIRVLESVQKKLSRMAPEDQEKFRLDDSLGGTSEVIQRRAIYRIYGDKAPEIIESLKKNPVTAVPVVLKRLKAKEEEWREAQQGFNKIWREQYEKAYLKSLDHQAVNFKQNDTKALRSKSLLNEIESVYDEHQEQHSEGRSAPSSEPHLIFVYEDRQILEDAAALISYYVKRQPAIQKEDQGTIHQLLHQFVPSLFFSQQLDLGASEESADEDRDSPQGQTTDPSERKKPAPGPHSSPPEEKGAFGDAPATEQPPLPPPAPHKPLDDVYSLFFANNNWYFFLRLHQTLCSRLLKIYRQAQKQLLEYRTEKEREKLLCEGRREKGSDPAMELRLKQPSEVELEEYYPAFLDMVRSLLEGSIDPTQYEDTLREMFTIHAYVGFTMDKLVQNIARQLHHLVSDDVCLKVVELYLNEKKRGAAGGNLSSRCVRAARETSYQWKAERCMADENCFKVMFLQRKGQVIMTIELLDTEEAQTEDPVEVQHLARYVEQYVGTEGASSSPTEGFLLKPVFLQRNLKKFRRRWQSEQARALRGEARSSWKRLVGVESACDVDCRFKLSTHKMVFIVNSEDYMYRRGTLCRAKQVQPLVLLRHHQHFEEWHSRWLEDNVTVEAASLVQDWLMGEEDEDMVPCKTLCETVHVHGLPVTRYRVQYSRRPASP
UniProt Q15544, sequence (Q15544 whole entry, looked up): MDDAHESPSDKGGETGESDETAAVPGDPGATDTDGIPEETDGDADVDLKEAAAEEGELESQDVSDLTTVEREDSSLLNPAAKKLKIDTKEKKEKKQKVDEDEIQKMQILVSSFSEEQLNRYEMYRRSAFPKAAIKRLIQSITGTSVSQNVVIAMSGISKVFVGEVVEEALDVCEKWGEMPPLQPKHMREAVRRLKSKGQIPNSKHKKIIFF
UniProt Q07617, sequence (Q07617 whole entry, looked up): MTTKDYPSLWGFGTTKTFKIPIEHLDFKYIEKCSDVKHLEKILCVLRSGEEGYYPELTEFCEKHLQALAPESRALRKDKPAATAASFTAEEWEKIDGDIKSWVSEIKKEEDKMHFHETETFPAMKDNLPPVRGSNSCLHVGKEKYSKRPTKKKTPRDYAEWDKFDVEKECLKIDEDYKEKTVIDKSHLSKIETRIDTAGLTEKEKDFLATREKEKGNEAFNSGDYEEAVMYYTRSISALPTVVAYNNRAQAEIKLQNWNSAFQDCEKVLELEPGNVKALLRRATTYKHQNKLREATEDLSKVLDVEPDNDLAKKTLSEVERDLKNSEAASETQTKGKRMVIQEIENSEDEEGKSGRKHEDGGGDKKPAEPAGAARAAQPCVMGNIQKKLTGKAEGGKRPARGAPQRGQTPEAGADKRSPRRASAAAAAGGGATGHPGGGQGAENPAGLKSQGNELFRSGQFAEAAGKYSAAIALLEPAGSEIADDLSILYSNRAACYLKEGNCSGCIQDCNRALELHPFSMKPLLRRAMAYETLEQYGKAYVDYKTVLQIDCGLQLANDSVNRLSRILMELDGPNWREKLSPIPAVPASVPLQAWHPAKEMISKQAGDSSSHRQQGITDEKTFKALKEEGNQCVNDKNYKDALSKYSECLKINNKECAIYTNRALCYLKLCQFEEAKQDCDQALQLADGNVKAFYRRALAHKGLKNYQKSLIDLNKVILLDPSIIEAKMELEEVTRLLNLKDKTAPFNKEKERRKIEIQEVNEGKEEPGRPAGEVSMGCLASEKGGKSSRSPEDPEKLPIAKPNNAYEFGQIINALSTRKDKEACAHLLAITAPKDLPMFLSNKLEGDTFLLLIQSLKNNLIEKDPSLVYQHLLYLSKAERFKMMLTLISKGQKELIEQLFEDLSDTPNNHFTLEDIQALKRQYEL
UniProt Q96CQ1, sequence (Q96CQ1 whole entry, looked up): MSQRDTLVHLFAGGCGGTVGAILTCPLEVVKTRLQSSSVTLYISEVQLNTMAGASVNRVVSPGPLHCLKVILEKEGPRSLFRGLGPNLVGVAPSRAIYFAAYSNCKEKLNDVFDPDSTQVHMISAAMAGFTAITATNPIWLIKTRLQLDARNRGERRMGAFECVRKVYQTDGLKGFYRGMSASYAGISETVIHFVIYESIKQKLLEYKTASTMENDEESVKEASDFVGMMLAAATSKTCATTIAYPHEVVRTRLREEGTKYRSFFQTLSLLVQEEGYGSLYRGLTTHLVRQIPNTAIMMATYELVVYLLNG
UniProt Q13309, sequence (Q13309 whole entry, looked up): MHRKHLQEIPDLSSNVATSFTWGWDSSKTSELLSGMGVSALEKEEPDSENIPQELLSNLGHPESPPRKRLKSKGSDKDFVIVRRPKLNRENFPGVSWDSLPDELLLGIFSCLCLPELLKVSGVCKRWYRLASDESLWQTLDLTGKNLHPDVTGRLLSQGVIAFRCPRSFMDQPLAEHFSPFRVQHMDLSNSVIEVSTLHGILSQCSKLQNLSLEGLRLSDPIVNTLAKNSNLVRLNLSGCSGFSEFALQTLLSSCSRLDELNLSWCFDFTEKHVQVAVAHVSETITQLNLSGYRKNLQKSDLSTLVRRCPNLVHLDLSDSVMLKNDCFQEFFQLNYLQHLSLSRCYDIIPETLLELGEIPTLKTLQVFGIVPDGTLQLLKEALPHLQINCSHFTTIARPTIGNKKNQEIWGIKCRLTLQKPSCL
UniProt O00161, sequence (O00161 whole entry, looked up): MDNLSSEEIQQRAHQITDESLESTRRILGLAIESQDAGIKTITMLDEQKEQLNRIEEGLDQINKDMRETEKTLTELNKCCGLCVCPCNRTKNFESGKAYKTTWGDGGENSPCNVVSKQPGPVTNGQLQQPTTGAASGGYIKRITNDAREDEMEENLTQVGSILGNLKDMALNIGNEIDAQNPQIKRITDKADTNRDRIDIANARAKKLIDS
UniProt Q9Y2D2, sequence (Q9Y2D2 whole entry, looked up): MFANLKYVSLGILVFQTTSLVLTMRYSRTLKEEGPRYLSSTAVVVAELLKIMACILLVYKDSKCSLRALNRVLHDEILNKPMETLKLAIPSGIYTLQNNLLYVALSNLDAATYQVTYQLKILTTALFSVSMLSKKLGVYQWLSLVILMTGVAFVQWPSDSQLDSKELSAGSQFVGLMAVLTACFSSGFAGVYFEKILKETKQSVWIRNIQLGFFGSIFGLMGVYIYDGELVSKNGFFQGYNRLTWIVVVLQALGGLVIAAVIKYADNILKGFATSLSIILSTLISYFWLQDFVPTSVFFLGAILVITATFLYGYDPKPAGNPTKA
UniProt P49675, sequence (P49675 whole entry, looked up): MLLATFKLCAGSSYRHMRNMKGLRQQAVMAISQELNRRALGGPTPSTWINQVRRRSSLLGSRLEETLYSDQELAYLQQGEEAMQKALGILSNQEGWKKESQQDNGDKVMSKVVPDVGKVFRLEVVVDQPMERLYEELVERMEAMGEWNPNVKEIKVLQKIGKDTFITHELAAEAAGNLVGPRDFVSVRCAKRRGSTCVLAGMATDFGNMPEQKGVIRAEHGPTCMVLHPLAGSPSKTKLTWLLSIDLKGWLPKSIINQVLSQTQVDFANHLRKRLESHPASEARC

Compound in this test: CCCS(=O)(=O)Nc1ccc(F)c(C(=O)c2c[nH]c3ncc(-c4ccc(Cl)cc4)cc23)c1F [vemurafenib]
In words: log2 fold change, soluble protein after heating vs DMSO (PISA); higher = thermal stabilisation; K562 lysate, 10 uM; active = over 0.2 and 3.5 SD of the protein, either way, in both replicates (recomputed). The method, boiled down:
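Values give the log-two fold change in thermal stability against solvent controls, from duplicates. Crude K562 extract at 1 mg/mL protein, made by dounce homogenisation in PBS pH 7.4 with 1 mM MgCl2, was treated with 10 μM compound for 30 min. After 3 min heating across 48°C-58°C, aliquots were pooled, adjusted to 0.5% NP-40 at 4°C and centrifuged at 21,000xg for 90 min. The supernatant was measured by TMTpro 16plex LC-MS/MS with channel sums equalised.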
SKP2 (UniProt Q13309): the log2 fold change was 0.417.

On to SNAP23 isoform 2 (UniProt O00161), for which the log2 fold change is 0.172.

Turning to SPAG1 (UniProt Q07617), the log2 fold change was 0.041.

On to STAR (UniProt P49675), for which the log2 fold change was 0.02.

In the case of SIN3B (UniProt O75182), the log2 fold change is -0.042.

As to TAF11 (UniProt Q15544), the log2 fold change was -0.055.

As to SNRPD2 (UniProt K7EJB5), the log2 fold change was 0.061.

SLU7 (UniProt O95391): the log2 fold change is -0.043.

Take SLC25A36 (UniProt Q96CQ1): the log2 fold change is -0.272.

In the case of TARDBP (UniProt K7EN94), the log2 fold change is 0.008.

Turning to SLC40A1 (UniProt Q9NP59), the log2 fold change is 0.01.

In the case of SLC35A3 isoform 2 (UniProt Q9Y2D2), the log2 fold change is -0.024.
